The panel holds about 79,000 compounds, 15% with a hit somewhere; the sample as a whole holds those more often. Calls of active or inactive are those of the source. No stated cut-off is given here; in the data, active means growth inhibition above about 70%; inactive means the rest.
Experiments:
[1] = NCI Yeast Anticancer Drug Screen. Data for the rad50 strain (AID 155);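 further: 0% = growth of vehicle-only cultures of the same strain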; details: S. cerevisiae rad50 strain growth inhibition; at 50.0 µM; active compounds read high
Method in brief: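 Relative growth inhibition (compound vs vehicle) was measured in yeast with a defined repair-gene alteration.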

[2] = NCI Yeast Anticancer Drug Screen. Data for the mec2-1 strain (AID 157); details: S. cerevisiae mec2-1 strain, at 50.0 µM, active compounds read high
Method in brief: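 Using mec2-1 yeast: add compound, measure growth, express inhibition versus vehicle-treated cultures.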

[3] = NCI Yeast Anticancer Drug Screen. Data for the sgs1 mgt1 strain (AID 161);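 further: 0% = growth of cultures given vehicle only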; details: S. cerevisiae sgs1 mgt1 strain, at 50.0 µM, active compounds read high
Method in brief: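 This yeast growth screen uses a strain with defined DNA-repair lesions; compound-treated growth is compared with vehicle-treated growth.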

[4] = NCI Yeast Anticancer Drug Screen. Data for the cln2 rad14 strain (AID 165);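 further: 0% = growth equal to vehicle treated cultures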; details: S. cerevisiae cln2 rad14 strain, at 50.0 µM, active compounds read high
Method in brief: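 Yeast strain cln2 rad14, bearing defects in cell cycle control and DNA repair, serves as the test system; values reflect growth inhibition compared with vehicle.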

[5] = NCI Yeast Anticancer Drug Screen. Data for the bub3 strain (AID 167); details: S. cerevisiae bub3 mutant strain, at 50.0 µM, active compounds read high
Method in brief: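 Screening used yeast with an engineered genetic alteration affecting cell cycle control. Compound-exposed cultures were compared with vehicle cultures, and reduced growth was taken as inhibition.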

[6] = NCI Yeast Anticancer Drug Screen. Data for the mlh1 rad18 strain (AID 175); details: S. cerevisiae mlh1 rad18 strain growth inhibition; at 50.0 µM; active compounds read high
Method in brief: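 Steps: expose repair-defective yeast to compound; measure growth; express inhibition against vehicle-treated controls.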

Measured: growth inhibition

O=C/C=C/c1ccco1
inactive: [1] 17.4% | [2] -14.3% | [3] -15.2% | [4] 14.2% | [5] -8.45% | [6] 31.8%

COC1CC2C=CC3C4OC2(/C(C)=C/C(C)C(C(C)O)OC1=O)C3C(O)C(C)C4OC(=O)c1ccc[nH]1 (stereo unspecified)
inactive: [1] 14.7% | [2] 6.35% | [3] 13.3% | [4] 10.7% | [5] -2.85% | [6] 14.1%

O=C1C2CC(CN3CCCCC23)C2CCCCN12 (stereo unspecified)
inactive: [1] -4.55% | [2] -24.1% | [3] 18.9% | [4] 8.35% | [5] -4.15% | [6] -24.2%

[N-]=[N+]=CC(=O)CCC(=O)C=[N+]=[N-]
inactive: [1] 10.2% | [2] -24% | [3] -27.1% | [4] -19.5% | [5] -20.6% | [6] -67.8%

O=[N+]([O-])c1cc2n[nH]nc2c2nonc12
inactive: [1] 1.45% | [2] 11.3% | [3] 11.4% | [4] -2.05% | [5] 27.1% | [6] 5.7%

COC1CCC2NCCNC2C1 (stereo unspecified)
inactive: [1] 6.35% | [2] -6% | [3] -9.85% | [4] -22.9% | [5] -8.7% | [6] 2.5%

Nc1cccc2ccccc12
inactive: [1] 17.1% | [2] -9.95% | [3] 6.65% | [4] -28.9% | [5] 19.2% | [6] 4.4%

Oc1ccc(CC2NCCc3cc(O)c(O)cc32)cc1O (stereo unspecified)
inactive: [1] 17.5% | [2] -4.15% | [3] 26.3% | [4] 24.3% | [5] 26.4% | [6] 23.1%

COc1ccc2c(c1OC(C)=O)-c1cc(OC(C)=O)cc3c1C(C2)N(C(=O)CN(CCCl)CCCl)CC3 (stereo unspecified)
inactive: [1] -6.4% | [2] -6% | [3] -1.95% | [4] -13% | [5] -0.05% | [6] -6.6%

O=[N+]([O-])c1ccc(OCCOCCOc2ccc(S(=O)(=O)F)cc2)c(Cl)c1
inactive: [1] 56.2% | [2] 15.4% | [3] 21.8% | [4] 29.6% | [5] 45.4% | [6] 56.5%

CC(C)=NNC1=NC(C)(C)P(=O)(N2CCCC2C(=O)O)S1 (stereo unspecified)
inactive: [1] 0.8% | [2] -12.4% | [3] -0.45% | [4] -2.3% | [5] 5.25% | [6] -9.2%

O=C(O)c1cc([N+](=O)[O-])cc([N+](=O)[O-])c1
inactive: [1] -3% | [2] 1.3% | [3] 2.75% | [4] -34.2% | [5] -30.9% | [6] 43.2%

CC(O)c1ccc(Br)cc1 (stereo unspecified)
inactive: [1] -7.95% | [2] 13.3% | [3] 3.55% | [4] -72.4% | [5] -1.45% | [6] 16%

CN1CCC(O)(c2ccc(Br)cc2)C(C(=O)c2ccc(Br)cc2)C1 (stereo unspecified)
active: [1] 96.1% | [3] 99%
inactive: [2] 12.3% | [4] -2.65% | [5] 0.35% | [6] 34.8%

ClCCN(CCCl)CC(Cl)COc1cccc2ccccc12 (stereo unspecified)
inactive: [1] 12.2% | [2] 11.6% | [3] 31.5% | [4] -1.6% | [5] 25.2% | [6] 30.4%

C/C(=N\O)C(CN1CCCCC1)C(c1ccccc1)c1c(O)c2ccccc2oc1=O (stereo unspecified)
inactive: [1] 17.9% | [2] 2.05% | [3] 24.6% | [4] 28.6% | [5] 21.4% | [6] 26.9%

Nc1ccc(Cl)cc1.Nc1ccc(Cl)cc1.Nc1ccc(Cl)cc1.O=C([O-])C(=O)[O-].O=C([O-])C(=O)[O-].[H+].[Ru+5]
inactive: [1] 18.4% | [2] 20.7% | [3] 13.3% | [4] 27.5% | [5] 26.6% | [6] 34.5%

CO[C@H]1C=CC2=CCN3CCC4=C(CC(=O)OC4)[C@]23C1
inactive: [1] -9.3% | [2] -18.9% | [3] -3.6% | [4] 1.8% | [5] -21.9% | [6] -15.4%

CC(C)=CCC1=C(OOC2=C(CC=C(C)C)C(=O)c3ccccc3C2=O)C(=O)c2ccccc2C1=O
inactive: [1] 36.8% | [2] 23.8% | [3] 43% | [4] 11.1% | [5] 5.05% | [6] 5.7%

NC(=O)CCC(NC(=O)Cc1ccccc1)C(=O)O (stereo unspecified) (tested in a mixture with another compound)
inactive: [1] -4.45% | [2] -14.1% | [3] 0.25% | [4] -29.9% | [5] -9.65% | [6] 8.95%

CC(C)(C)c1ccc2c(cc[n+]3ccccc23)c1
inactive: [1] -9.05% | [2] -6.85% | [3] 2.05% | [4] 4.05% | [5] 2.35% | [6] -11.9%

CN(C)c1ccc(C=O)cc1.[C-]#[O+].[C-]#[O+].[C-]#[O+].[Cr]
inactive: [1] -66.2% | [2] -35.5% | [3] -57.5% | [4] 1% | [5] -18.4% | [6] -38.9%

O=NN(Cc1ccccc1)Cc1ccccc1
inactive: [1] 2.55% | [2] 0.1% | [3] 3.1% | [4] 0.5% | [5] 8.6% | [6] 21.4%

O=c1[nH]cc(N=Cc2ccccc2F)c(=O)[nH]1.[Cl][Pt][Cl]
inactive: [1] 20.6% | [2] 6.15% | [3] 24.7% | [4] 26.9% | [5] -0.2% | [6] 8.95%

COC12c3ccccc3-c3ccccc3C1[C@@H](C(=O)O)[C@H]2C(=O)O (stereo partly specified)
inactive: [1] 11.2% | [2] 1.6% | [3] -11.6% | [4] -14% | [5] -24.4% | [6] -10.3%

NCC(Cc1ccccc1)P(=O)(O)O (stereo unspecified)
inactive: [1] -23.8% | [2] -28.6% | [3] -26.4% | [4] -42.3% | [5] -28.1% | [6] -22.8%

C=CCOC(=O)C(Br)CC (stereo unspecified)
inactive: [1] 7.65% | [2] -3.2% | [3] -3.7% | [4] -6.25% | [5] 11.9% | [6] -14.5%

O=C(COc1cccc(Cl)c1Cl)Nc1ccc[n+](Cc2ccc(S(=O)(=O)F)cc2)c1
inactive: [1] 20.4% | [2] 0.15% | [3] -5.45% | [4] 31.2% | [5] 7.4% | [6] 28.6%

O=C(NCC(O)CO)c1ccc(N(CCCl)CCCl)c([N+](=O)[O-])c1[N+](=O)[O-] (stereo unspecified)
inactive: [1] 17.1% | [2] 4.7% | [3] 16.3% | [4] 8.1% | [5] 12.7% | [6] 17.1%

CCC(CCl)NC(CC(C)C)CC(C)C (stereo unspecified)
inactive: [1] -1.95% | [2] 2.95% | [3] -6.75% | [4] -10.5% | [5] -4.7% | [6] -10.8%

O=C(O)C1C2Cc3ccccc3C1c1ccccc12 (stereo unspecified)
inactive: [1] -1.6% | [2] -7.55% | [3] 0.95% | [4] 0.6% | [5] -13.7% | [6] -10%

CCN(CC)C(=S)[S][Pb]([CH2]C)([CH2]C)[CH2]C
inactive: [1] 3.5% | [2] 9.25% | [3] 30.2% | [4] 16.9% | [5] -1.35% | [6] 10.2%

CC12CC/C(=N/NC(=O)Cc3c[nH]c4ccccc34)C=C1CCC1C2CCC2(C)C(OC(=O)c3ccccc3)CCC12 (stereo unspecified)
inactive: [1] 35.8% | [2] 28.6% | [3] 24.1% | [4] 0.65% | [5] 3.3% | [6] 34.8%

CCCCOP(O)(=S)OCCCC.[Y]
inactive: [1] -20.9% | [2] 2.95% | [3] 4.2% | [4] 25.4% | [5] -8.6% | [6] -2.75%

Oc1ccc(O)c(Br)c1
inactive: [1] 18.8% | [2] 5.9% | [3] 28.1% | [4] -21.3% | [5] -4.85% | [6] 29.4%

N#CN=C(N)NC#N
inactive: [1] 24.1% | [2] 12.9% | [3] 7.3% | [4] 0.55% | [5] 13.8% | [6] 17.1%

CCCC(=O)[O-].N.N.N.N.N.[Co+3].[O-][Cl+3]([O-])([O-])[O-]
inactive: [1] -23.8% | [2] -2.3% | [3] -41% | [4] 8% | [5] 1.7% | [6] -21.9%

CN(C)CCNC(=O)c1cccc(COC(=O)N(CCCl)CCCl)c1[N+](=O)[O-]
inactive: [1] 9.55% | [2] -2.4% | [3] 15.8% | [4] 10.1% | [5] -9.45% | [6] 9.7%

CCNC1CCCCC1
inactive: [1] 26.3% | [2] -5.45% | [3] -14.2% | [4] 29.1% | [5] -19.1% | [6] 20.1%

CC1OC(=O)C2CC3CCCCC3C(/C=C/C3CCCC(C)N3C)C12 (stereo unspecified)
inactive: [1] 1.2% | [2] -11.2% | [3] -11.2% | [4] 28.4% | [5] -10.4% | [6] -2.35%

[CH3][Sn]([Cl])([Cl])[c]1ccccc1
inactive: [1] -22.9% | [2] 2.05% | [3] 8.7% | [4] -18.5% | [5] -12.8% | [6] 1.6%

From PubChem BioAssay (NCI)
